Test results from the OligoGym collection.
Also: reference of the scale not given here.

These sequences were tested against SEZ6L (assay: pooled miR-30 sensor sort-seq; sequence = guide strand). Settings: shRNA.
For TGGATATCTAAGAAGATCCGTT, the sensor-assay potency score (higher = more potent) was -0.621.
TTGGAGAAGCTCACACTGCAGA was tested, and the sensor-assay potency score (higher = more potent) was -0.466.
In the case of TAGACTGTCACGTTGTATGTGC, the sensor-assay potency score (higher = more potent) was 0.1.
Sequence TTATAGGTCGGGTCGGATGTAG has a sensor-assay potency score (higher = more potent) of -0.637.
TTGTCATGCAGCAACAGCCTCT was tested, and the sensor-assay potency score (higher = more potent) was -0.492.
For TAGATGGTCAAGATGTCACTGT, the sensor-assay potency score (higher = more potent) was -0.115.
TGGAATAGTAGCGACATCTTGT was tested, and the sensor-assay potency score (higher = more potent) was -0.571.
For TTGGTATCCATTTTCAGGCAGC, the sensor-assay potency score (higher = more potent) was -0.526.
TCGGACGTGAACTCGATGCGGA showed a sensor-assay potency score (higher = more potent) of -0.799.
TAATTTTCTCACAAAATGGGGG showed a sensor-assay potency score (higher = more potent) of -0.33.

The sequences below were run against SFRP4 in the same assay as above. Settings: shRNA.
Work on TTGGCATGAATAACATAGCTGT yielded a sensor-assay potency score (higher = more potent) of -0.164.
With TATGGATCTTTTACTAAGCTGA the sensor-assay potency score (higher = more potent) was -0.661.
TTTACACTTGCACCGATCGGGG was tested, and the sensor-assay potency score (higher = more potent) was -0.824.
In the case of TTTACATCCACCACCGTTGTGA, the sensor-assay potency score (higher = more potent) was 0.315.
TTTTCTTCTTGTCCTGAACTGT gave a sensor-assay potency score (higher = more potent) of -0.361.
With TAGACAGGCAGCTCGTCGCAGG the sensor-assay potency score (higher = more potent) was -0.454.
With TTACTAAGCTGATCTCTCCATT the sensor-assay potency score (higher = more potent) was -0.515.
For TATCCACTTAACATCCTCCGGG, the sensor-assay potency score (higher = more potent) was 0.611.
Sequence TTGTCCTGAACTGTTCTCCGCT has a sensor-assay potency score (higher = more potent) of 0.199.
Sequence TTTACTAAGCTGATCTCTCCAT has a sensor-assay potency score (higher = more potent) of -0.0154.
Sequence TTTTCAAGAAGCATCATCCTTG has a sensor-assay potency score (higher = more potent) of 0.0999.
In the case of TTTTACACTTGCACCGATCGGG, the sensor-assay potency score (higher = more potent) was 0.497.

What follows are sequences tested against SFT2D2 in the same assay as above. Settings: shRNA.
TTTATCCTGGTACTCCAGCTTA was tested, and the sensor-assay potency score (higher = more potent) was -0.866.
For AAGAGGTGTAGTCCCTTCCTGG, the sensor-assay potency score (higher = more potent) was -1.12.
TTAATGAAGATGCCTCAACAAC showed a sensor-assay potency score (higher = more potent) of -1.49.
Sequence ATCACAAGCAACACATTGCTGC has a sensor-assay potency score (higher = more potent) of -0.583.
TACAAAACTGTCCACCAGCTTC was tested, and the sensor-assay potency score (higher = more potent) was -0.963.
For TTATCCTGGTACTCCAGCTTAA, the sensor-assay potency score (higher = more potent) was -1.39.
TTGCAATCAAACGAGTAGGCTC gave a sensor-assay potency score (higher = more potent) of -0.3.
With TCAAACATTCGCTTCAGCTGTT the sensor-assay potency score (higher = more potent) was 0.727.
TATAGCAAAACACGCAATGAAG gave a sensor-assay potency score (higher = more potent) of -1.77.
In the case of TGATAGTTGCAATCAAACGAGT, the sensor-assay potency score (higher = more potent) was -0.692.
TGCAAAACACAACAGCACCATG was tested, and the sensor-assay potency score (higher = more potent) was -1.45.

What follows are sequences tested against SFTA2 in the same assay as above. Settings: shRNA.
TGGAGGGTGACGCTGGTCCCTG was tested, and the sensor-assay potency score (higher = more potent) was -1.43.
With ATTTGTCAGAAAAGACTCCTTC the sensor-assay potency score (higher = more potent) was 0.636.
For TCAAGCAATTCCAGGAAGCTGG, the sensor-assay potency score (higher = more potent) was -0.742.
With TCAGTTGCAAAGTCATACCCGG the sensor-assay potency score (higher = more potent) was 0.0994.
In the case of TTTGTCAGAAAAGACTCCTTCA, the sensor-assay potency score (higher = more potent) was 0.111.
For TCCATGTGAGCTGCCAAGGAGG, the sensor-assay potency score (higher = more potent) was -1.63.
With AATTTGTCAGAAAAGACTCCTT the sensor-assay potency score (higher = more potent) was -0.354.
